# Data from the supplement of paper PMC6555819.
# Assays:
# Assay in all cases: PBM binding z-score (relative to random genomic background probes); higher = stronger binding; sequences stand for … in GC…GCGATTGACAGCGTAGAATGAAGG
# [1] = test system: FXR:RXRa (NR concentration 270 nM, RXRa partner concentration 90 nM)
# In short: (§1)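 Binding buffer was PBS pH 7.4 with 2% milk, 0.02% Triton X-100, 1 mM DTT, 0.2 mg/mL BSA and 0.4 mg/ml salmon testes DNA. In it, ligand-free nuclear receptor dimers were incubated 1 h on custom Agilent 4×180K protein-binding microarrays carrying double-stranded probes. Antibodies against each partner (one per run) detected binding, and z-scores were calculated against random background probes after regression normalization of scanned fluorescence.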
# [2] = test system: LXRa:RXRa (NR concentration 270 nM, RXRa partner concentration 90 nM)
# In short: as §1
# [3] = test system: LXRa homodimer (NR concentration 270 nM)
# In short: as §1
# [4] = test system: LXRb:RXRa (NR concentration 270 nM, RXRa partner concentration 90 nM)
# In short: as §1
# [5] = test system: LXRb homodimer (NR concentration 270 nM)
# In short: as §1
# [6] = test system: PPARa:RXRa (NR concentration 270 nM, RXRa partner concentration 90 nM)
# In short: as §1
# [7] = test system: PPARg:RXRa (NR concentration 180 nM, RXRa partner concentration 90 nM)
# In short: as §1
# [8] = test system: PPARg:RXRa 270nM:90nM, anti-RXR (NR concentration 270 nM, RXRa partner concentration 90 nM)
# In short: as §1
# [9] = test system: PPARg:RXRa 30nM:10nM, anti-RXR (NR concentration 30 nM, RXRa partner concentration 10 nM)
# In short: as §1
# [10] = test system: PPARg:RXRa 90nM:30nM, anti-RXR (NR concentration 90 nM, RXRa partner concentration 30 nM)
# In short: as §1
# [11] = test system: PPARg:RXRa DBDmut IVT, anti-RXR (DBD mutation: RXRa K156A/R161A, NR concentration 270 nM, RXRa partner concentration 90 nM)
# In short: as §1
# [12] = test system: PPARg:RXRa IVT, anti-PPARg (NR concentration 270 nM, RXRa partner concentration 90 nM)
# In short: as §1
# [13] = test system: PPARg DBDmut:RXRa IVT, anti-PPARg (DBD mutation: PPARg1 K132A/R137A, NR concentration 270 nM, RXRa partner concentration 90 nM)
# In short: as §1
# [14] = test system: PPARg DBDmut IVT, anti-PPARg (DBD mutation: PPARg1 K132A/R137A, NR concentration 270 nM)
# In short: as §1
# [15] = test system: PPARg homodimer (NR concentration 180 nM)
# In short: as §1
# [16] = test system: PXR:RXRa (NR concentration 270 nM, RXRa partner concentration 90 nM)
# In short: as §1
# [17] = test system: PXR homodimer (NR concentration 270 nM)
# In short: as §1
# [18] = test system: RARa:RXR (NR concentration 270 nM, RXRa partner concentration 90 nM)
# In short: as §1
# [19] = test system: RARa homodimer (NR concentration 270 nM)
# In short: as §1
# [20] = test system: RARb:RXRa (NR concentration 270 nM, RXRa partner concentration 90 nM)
# In short: as §1
Sequence,PBM binding z-score [1],PBM binding z-score [2],PBM binding z-score [3],PBM binding z-score [4],PBM binding z-score [5],PBM binding z-score [6],PBM binding z-score [7],PBM binding z-score [8],PBM binding z-score [9],PBM binding z-score [10],PBM binding z-score [11],PBM binding z-score [12],PBM binding z-score [13],PBM binding z-score [14],PBM binding z-score [15],PBM binding z-score [16],PBM binding z-score [17],PBM binding z-score [18],PBM binding z-score [19],PBM binding z-score [20]
GCATATAGGTAATACAAGGTGAATGTCCGATTGT,1.08,1.54,0.343,0.292,-0.289,1.08,1.37,1.14,0.382,0.743,4.28,3.39,1.78,0.61,0.903,0.286,0.012,0.602,0.84,0.305
GTATATAGGTAATACAAGGTGAAAGTCCGATTGT,0.948,2.78,0.975,0.947,0.188,2.78,3.05,2.69,1.39,1.94,5.56,5.62,2.12,2.34,1.29,0.792,0.761,1.95,1.09,0.593
CTTCCAAGGTCAGCAGGTCAGTGAAAGCGACGTG,5.62,4.48,0.986,3.24,0.067,4.87,3.78,4.64,1.14,3.27,3.41,3.82,-0.278,-0.339,3.61,3.42,0.858,4.68,1.77,5.26
CGAACTAGGTCAAGGACAGTGAATCTCCGCACGC,3.29,2.29,0.163,1.51,-0.597,4.64,7.4,6.24,3.8,6.11,8.2,8.25,4.79,1.98,2.91,1.18,-0.052,2.3,0.629,3.94
ATCTCTAGGTAAAGTTGAGTGAAAGATCGATAGA,0.674,0.644,-0.0419,0.163,0.646,0.992,1.37,2.56,1.23,2.07,2.32,2.1,0.815,1.27,0.789,-0.222,0.345,0.0645,0.741,0.652
AGAACGAGGGCACGCTGAGTTGATAGTAGAGTAG,0.725,0.439,-0.765,0.35,-0.699,2.1,1.94,1.62,0.448,0.971,4.08,3.89,0.542,0.293,0.125,1.26,0.49,0.759,-0.324,2.57
CGAACGAGGGTATGAGTTGATAGCAAATGCCGAT,-0.386,-0.2,-0.268,-0.396,-0.567,-0.124,0.652,0.353,-0.0706,0.292,0.876,0.397,0.137,0.369,-0.383,-0.238,0.0824,-0.307,0.157,0.117
ATCTCTAGGTAAAGATATTTCAGTGAATGCAAAT,0.207,0.268,0.422,0.346,0.74,0.352,0.976,0.732,0.499,0.83,2.46,1.88,1.53,1.33,0.424,0.367,0.337,0.994,1.26,0.0831
TGAATGAGGTTATAACATCAGGGAACGTTGCAAA,1.52,1.46,-0.281,1.2,-0.639,2.52,1.12,1.54,0.946,1.41,0.822,1.57,1.79,0.499,0.614,0.813,-0.514,1.4,0.248,1.04
ACAGACTGGTGAGTGAAGGTAACTCAGCTGGACG,-0.31,-0.557,-0.264,-0.755,-0.871,-0.552,0.259,-0.5,-0.557,-0.438,-0.695,-0.409,-0.15,-0.348,0.0199,-0.565,-0.163,-0.434,-0.0964,-0.281
GGAACGAGGGCATTCGAGTTGCTAGCATGGCGAT,0.791,0.5,-0.577,-0.157,-0.675,0.953,0.443,0.479,-0.435,-0.173,2.56,2.02,-0.0761,-0.825,-0.911,2.3,-0.0583,0.598,-0.778,1.8
CCTTCTAGGTCAATGGTCAGCTAAAGCAGCTCGC,3.17,2.37,0.146,1.58,0.698,4.34,7.25,6.5,5.76,7.12,7.32,6.6,0.00752,0.699,2.03,0.931,-0.321,1.73,0.51,3.85
ACTAGCAGGCCAAGTTTGGGTCACTCGAACAAAG,0.398,0.0952,-0.533,0.67,-0.727,1.33,0.0973,0.504,-0.62,0.14,1.03,1.36,-0.745,-0.0393,0.399,0.625,-0.591,1.12,-0.754,1.68
CCTACTGGGCCATGGTCATTGATCAGTCAAAGCA,0.0298,-0.313,-0.591,-0.226,-1.02,0.969,1.05,1.3,-0.281,0.872,3.04,3.48,-0.574,-0.734,0.222,-0.316,-0.489,-0.363,-1.03,0.532
AGAATAAGGTTACCAAAGATCAGGGAAACGCTTG,1.76,5.91,0.165,2.57,-0.0188,2.93,1.84,2.41,0.732,1.67,2.55,2.26,1.2,1.13,0.8,1.03,0.338,1.61,0.942,2.57
